Shown are actives, neighbours in structure and some others; about 3.1% of the full set was active somewhere.
esBAF inh = blocks esBAF chromatin remodeling in mouse ES cells; 2% of 350,000 active; Bmi1-luciferase knock-in reporter, 24 h; 100% = twice the neutral-well signal; reporter increase, % at 12.5 µM; in the data active = activation above about 40%;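 note: a rise in the Bmi1 reporter signal indicates esBAF inhibition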
Wnt act = activators of Wnt/beta-catenin signaling. Wnt/beta-catenin reporter cell assay, activator, plate reader. activation, % at 9.35 µM. 1.2% of 300,000 active. AID 743398; in the data active = activation above about 30%, passing the limit was not always enough
Rtt109 HAT inh = inhibitors of Candida albicans Rtt109/Vps75 histone acetyltransferase; Q5AAJ8; purified Rtt109/Vps75, ThioGlo CoA-SH fluorescence, 4 h; inhibition, % at 34.9 µM; 0.16% of 330,000 active;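 active = inhibition of at least 50% in every replicate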
Target sequence (Q5AAJ8 whole entry, looked up): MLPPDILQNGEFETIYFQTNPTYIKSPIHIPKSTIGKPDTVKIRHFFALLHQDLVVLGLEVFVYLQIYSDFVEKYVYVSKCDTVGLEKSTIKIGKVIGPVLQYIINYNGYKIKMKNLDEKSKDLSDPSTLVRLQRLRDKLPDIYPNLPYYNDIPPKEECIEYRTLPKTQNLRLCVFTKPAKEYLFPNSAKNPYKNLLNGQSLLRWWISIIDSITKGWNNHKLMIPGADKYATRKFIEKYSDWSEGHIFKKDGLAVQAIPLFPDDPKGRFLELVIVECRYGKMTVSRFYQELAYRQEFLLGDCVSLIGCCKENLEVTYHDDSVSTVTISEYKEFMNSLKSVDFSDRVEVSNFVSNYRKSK
Statin myotox sup = suppression of simvastatin myotoxicity; C2C12 myotubes + simvastatin, ATP luminescence, 48 h; scaled: DMSO 0, geranylgeraniol control 100; rescue of ATP level, % at 7.49 µM; 0.78% of 330,000 active; AID 602340;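 active = mean ATP rescue above about 67%, or every replicate alone reaching that limit, limit read from the data, passing the limit was not always enough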;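 note: myotubes were challenged with 10 µM simvastatin during compound exposure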
MITF act = activators of MITF-driven TRPM1 promoter activity in SK-MEL-5 cells | SK-MEL-5 TRPM1-promoter luciferase, 24 h; % of positive control, neutral wells = 0 | activation, % at 12.5 µM | 0.75% of 300,000 active;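 active = mean activation of at least 80% with every replicate also reaching 80%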
Hits are given with their value.

What do the screens show for `CC(=O)Oc1ccc2occ(-c3ccccc3)c2c1`?
esBAF inh: 47; Wnt act: inactive; Rtt109 HAT inh: inactive; Statin myotox sup: inactive; MITF act: inactive

How did COc1ccc(-c2cnc3c(c2)C(=O)N([C@@H](C)CO)C[C@H](C)[C@@H](CN(C)Cc2ccc(C(=O)O)cc2)O3)cc1 do in these assays?
esBAF inh: inactive; Statin myotox sup: inactive

How did Cc1nn(-c2ccc(N3CCCCC3)nn2)c(C)c1CCC(=O)Nc1ccc(F)cc1 do in these assays?
esBAF inh: inactive; Wnt act: inactive; Rtt109 HAT inh: inactive; Statin myotox sup: inactive; MITF act: inactive

How did CSc1ncc(C(=O)Nc2ccccc2F)c(-c2ccccc2)n1 do in these assays?
esBAF inh: inactive; Wnt act: inactive; Rtt109 HAT inh: inactive; Statin myotox sup: inactive

How did O=C(CC1CCCC1)Nc1ccc(Br)cc1 do in these assays?
esBAF inh: 67; Wnt act: inactive; Rtt109 HAT inh: inactive; Statin myotox sup: inactive; MITF act: inconclusive

Results for COc1ccccc1-c1ccc(NC2CCCC2)nn1 ?
esBAF inh: 63.4; Rtt109 HAT inh: inactive; Statin myotox sup: inactive; MITF act: inactive

How did Cc1ccc(-c2cn3c(=O)cc(C)[nH]c3n2)cc1 do in these assays?
esBAF inh: inconclusive; Wnt act: 45; Rtt109 HAT inh: inactive; Statin myotox sup: inactive; MITF act: inactive

What do the screens show for `Cc1cn2c(N)c(/C=C3\C=Nc4ccccc43)c(=O)nc2s1`?
Wnt act: 39; Rtt109 HAT inh: inactive

How did CCOC(=O)c1nn(C23CC4CC(CC(C4)C2)C3)c2c1C(=O)N(c1ccc(C)cc1)C2=O do in these assays?
esBAF inh: inactive; Rtt109 HAT inh: inactive; Statin myotox sup: 121; MITF act: inactive

How did CN1C=CC=C/C1=C1/N=C(c2ccccc2)OC1=O do in these assays?
esBAF inh: inactive; Wnt act: inactive; Rtt109 HAT inh: inactive; Statin myotox sup: inactive; MITF act: inactive

What do the screens show for `Cc1cccc(-n2c(O)c(C=NC3CCS(=O)(=O)C3)c3ccccc3c2=O)c1` (configuration not stated)?
esBAF inh: inactive; Rtt109 HAT inh: inconclusive; Statin myotox sup: 138; MITF act: inactive

What do the screens show for `c1ccc(OCc2cc(-c3ccccc3)no2)cc1`?
Wnt act: inconclusive; Rtt109 HAT inh: inactive; MITF act: inactive

Results for O=C1COc2ccc(C(=O)COC(=O)c3ccccc3[N+](=O)[O-])cc2N1 ?
esBAF inh: 77; Wnt act: inactive; Rtt109 HAT inh: inactive; Statin myotox sup: inactive; MITF act: inactive

Results for Cn1c(-c2sc3cc(C(F)(F)F)cnc3c2-c2cccnc2)n[nH]c1=S ?
esBAF inh: inactive; Wnt act: inactive; Rtt109 HAT inh: inactive; Statin myotox sup: 139

What do the screens show for `CCN(CC)C(=O)CSc1ccccc1N`?
esBAF inh: inactive; Rtt109 HAT inh: inactive; Statin myotox sup: 115.7; MITF act: inactive

How did O=c1c2ccccc2nc2n1-c1ccccc1CCC2 do in these assays?
esBAF inh: inactive; Wnt act: inactive; Rtt109 HAT inh: inactive; Statin myotox sup: inactive

How did Cc1csc(NC(=O)Nc2cccc(Cl)c2)n1 do in these assays?
esBAF inh: 88; Wnt act: 49; Rtt109 HAT inh: inactive; Statin myotox sup: inactive; MITF act: inactive

Results for CC(C)CC#Cc1ccc2c(c1)O[C@@H](CN(C)C(=O)c1ccncc1)[C@@H](C)CN([C@@H](C)CO)S2(=O)=O ?
esBAF inh: inactive; Statin myotox sup: inactive

How did O=C(Nc1ccc(NC(=O)c2ccccc2)nc1)c1ccncc1 do in these assays?
esBAF inh: 42.7; Wnt act: inactive; Rtt109 HAT inh: inactive; Statin myotox sup: inactive; MITF act: inactive

How did C[C@@H]1CN([C@H](C)CO)C(=O)c2ccccc2-c2ccccc2CO[C@H]1CN(C)C(=O)Nc1ccc(F)cc1 do in these assays?
esBAF inh: inactive

Results for CC1=CC(=C2N=C(c3ccccc3)OC2=O)C=C(C)O1 ?
esBAF inh: 64.0; Rtt109 HAT inh: inactive; Statin myotox sup: inactive

What do the screens show for `Cc1noc(C)c1S(=O)(=O)N(C)C[C@H]1Oc2ccc(NC(=O)Nc3cccc4ccccc34)cc2CC(=O)N([C@@H](C)CO)C[C@@H]1C`?
esBAF inh: inactive; Statin myotox sup: inactive

What do the screens show for `Cc1cc(C)n2nc(SCc3nnc(SCc4ccccc4C)s3)nc2n1`?
esBAF inh: 83; Wnt act: inactive; Rtt109 HAT inh: inactive; Statin myotox sup: inactive; MITF act: inactive

What do the screens show for `O=C(Nc1ccccc1)c1cn(CCBr)cn1`?
esBAF inh: inactive; Wnt act: 50.4; Rtt109 HAT inh: inactive; Statin myotox sup: inactive

What do the screens show for `C[C@H](CO)N1C[C@H](C)[C@H](CN(C)Cc2ccccn2)Oc2ncc(-c3ccccc3)cc2C1=O`?
esBAF inh: inactive; Statin myotox sup: inactive

How did COc1ccc(CNC(=S)Nc2ccccc2F)cc1 do in these assays?
esBAF inh: inactive; Wnt act: inactive; Rtt109 HAT inh: inactive; Statin myotox sup: inactive; MITF act: inactive

How did COc1ccc(C2=Nc3ccccc3N(C(=O)c3ccc4ncccc4c3)C2C(=O)NC(C)(C)C)cc1 (configuration not stated) do in these assays?
Wnt act: 33.8

How did CCn1c(-c2nn(-c3ccc(C)cc3)ccc2=O)n[nH]c1=S do in these assays?
Wnt act: inactive; Rtt109 HAT inh: inactive; MITF act: inactive

How did COc1ccc(S(=O)(=O)Nc2ccc3c(c2)C(=O)N([C@@H](C)CO)C[C@@H](C)[C@H](CN(C)C(=O)NC2CCCCC2)OCCCC[C@@H](C)O3)cc1 do in these assays?
esBAF inh: inactive

What do the screens show for `C[C@H]1CN([C@@H](C)CO)C(=O)c2cc(NC(=O)Cc3cn(C)c4ccccc34)ccc2O[C@H]1CN(C)S(=O)(=O)c1cccs1`?
esBAF inh: inactive; Statin myotox sup: inconclusive

Results for Fc1ccc(CNc2ncnc3c2cnn3-c2ccccc2)cc1 ?
esBAF inh: 49; Wnt act: inactive; Rtt109 HAT inh: inactive; Statin myotox sup: inactive; MITF act: inactive

How did CCc1ccc(NC(=S)NC(=O)CC(C)C)cc1 do in these assays?
Wnt act: 61.0; Rtt109 HAT inh: inactive; MITF act: inactive

What do the screens show for `CCn1c(C)nc2cc(C(=O)NNC(=S)Nc3ccccc3OC)ccc21`?
Wnt act: inactive

What do the screens show for `O=C(COc1ccc([N+](=O)[O-])cc1Cl)N1CCc2ccccc21`?
esBAF inh: 66; Wnt act: 42; Rtt109 HAT inh: inactive; Statin myotox sup: inactive; MITF act: 119

How did Cc1cc(C)n(-c2ccc(C(=O)Nc3ccc4c(c3)OCO4)cc2)n1 do in these assays?
esBAF inh: 68; Wnt act: inactive; Rtt109 HAT inh: inactive; MITF act: inactive

How did COc1ccc(/C(N)=N/OC(=O)c2cccc([N+](=O)[O-])c2C)cc1OC do in these assays?
Rtt109 HAT inh: inactive; MITF act: inactive

Results for C[C@H]1CN([C@@H](C)CO)C(=O)Cc2cc(NC(=O)Nc3cccc4ccccc34)ccc2O[C@@H]1CN(C)Cc1ccc2c(c1)OCO2 ?
esBAF inh: inactive; Statin myotox sup: inactive

Results for Cc1ccc2[nH]c(=O)c(CN(CCc3ccccc3)C(c3nnnn3Cc3ccco3)C(C)C)cc2c1 (configuration not stated) ?
Wnt act: 36; Rtt109 HAT inh: inactive; MITF act: inactive
